Test results published in PubChem BioAssay (NCI).
Compounds without any hit were thinned out: in the full panel of roughly 83,000, 20% have a hit.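 Each cell line was grown in a 96-well plate and treated with one concentration of compound for 48 hours. Values below 10 were considered active.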 A number with no mark means an inactive call. Calls of active or inactive are those of the source.

Each compound was assayed on SW-620 colon (assay: NCI-60 one-dose screen, 48 h (100 = growth as untreated, 0 = no growth, -100 = all killed)). Details: 10 µM unless noted.
Protocol: Growth inhibition of the SW-620 human tumor cell line is measured as a screen for anti-cancer activity. Cells are grown in 96 well plates and exposed to the test compound for 48 hours. Compounds are tested at a single concentration, which is 10^-5 M for most compounds. The reported endpoint is percent growth (GI% or GIPRCNT), where numbers from 0 - 100% represent growth inhibition, and numbers from -100% - 0 represent cell death. For example, a value of 40 represents 60% growth inhibition. A value of 0 means no net growth occurred over the course of the experiment. A value of -40 indicates 40% of cells at the beginning of the experiment died by the end of the experiment. A value of -100 means all cells are dead at the end of the experiment.
NCI-60 Human Tumor Cell Lines Screen was performed using the standard one-dose NCI protocol, which is described in more detail at https://dtp.cancer.gov/discovery_development/nci-60/default.htm.
Compounds with GIPRCNT values below 10 were considered active. Activity score was based on GIPRCNT using the following formula: […]
Score is 0 for GIPRCNT values of 100 or above, 50 for GIPRCNT values of 0, and 100 for GIPRCNT values of -100.

SMILES	growth
Cc1nc2cc(Nc3nc(Nc4ccc(F)cc4)nc(-c4cccs4)n3)ccc2n1Cc1ccccc1	68.1%
O=C(Nc1nc2ccccc2[nH]1)C(=O)Nc1nc2ccccc2[nH]1	102%
Cc1nc2cc(Nc3nc(N4CCOCC4)nc(N4CCN(C)CC4)n3)ccc2n1Cc1ccccc1	104%
Cc1ccc(C2SCC(=O)N2NC(=O)c2[nH]c3ccc(F)cc3c2-c2ccccc2)cc1 (stereo not given)	102%
CCC(=O)Nc1nnc(Cc2ccc(OC)c(OC)c2)s1	33.8%
O=C1CCC(N2C(=O)c3cccc(NCCOCCOCCNC(=O)c4cc5c(o4)C(=O)c4ccccc4C5=O)c3C2=O)C(=O)N1 (stereo not given)	-19.3% (active)
COc1cc(/C=C/C(=O)C(=Cc2ccc(F)c(F)c2)C(=O)/C=C/c2ccc(O)c(OC)c2)ccc1O	-44.7% (active)
O=C(NCc1ccc(F)cc1)C1CN(c2ccc(Cl)cc2)N(c2ccc(Cl)cc2)C1=O (stereo not given)	36.7%
NC(=S)N/N=C1\c2ccccc2-c2c(F)c(F)c(F)c(F)c21	59.8%
Cc1c(C(=O)Nc2nc(-c3ccccc3)cs2)nnn1-c1cccc2ccccc12	71.6% [50 µM]
Cc1c(NCC(=O)Nc2nc3ccccc3[nH]2)c(=O)n(-c2ccccc2)n1C	103%
COc1c(Cl)ccc2c(-c3nc4cc(Cl)c(F)cc4s3)cc(=O)oc12	90.9%
c1ccc2c(c1)oc1cc3c(cc12)nnc1cccn13	108%
CCSc1nnc2c3cc(Br)ccc3n(C)c2n1	103%
Cc1c(C(=O)Nc2nc(-c3ccccc3)cs2)nnn1-c1ccccc1Br	61% [50 µM]
Cc1nn(-c2ccccc2)c2nc3nc4c(c(N)c3c(-c3ccc(Cl)cc3)c12)CCCC4	79.5%
N#CC1=C(N)Oc2cc(N)ccc2C1c1ccc(F)cc1 (stereo not given)	46.8%
CCCCCCCC/C=C\CCCCCCCCOc1cccc(CC(=O)NCC[N+]2(C)CCOCC2)c1	89.1%
Cc1ccc2nc(NC(=O)CSC(=S)N3CCN(C)CC3)sc2c1	106%
COc1ccc(-c2c3c(N)c4c(nc3nc3c2c(C)nn3-c2ccccc2)CCCCC4)cc1	83.5%

SMILES	growth
CCCCCCCCCCCC(=O)[O][Sn]([CH2]CCC)([CH2]CCC)[CH2]CCC	-43.2% (active)
Clc1ccc(C2=NN(c3ccccc3)[C@H](c3cn(-c4ccccc4)nc3-c3ccccc3)C2)cc1	107%
COc1cc(/C=C/C(=O)CC(=O)/C=C/c2cc(Br)c(OC)c(OC)c2)cc(Br)c1OC	114%
Nc1nc(-c2ccnc(Cl)c2)nn1-c1nc2ccccc2s1	106%
O=C1/C(=C/c2ccccc2F)CNC/C1=C\c1ccccc1F	-49.8% (active)
O=C1c2cc(S(=O)(=O)O)ccc2C(=O)c2c1cccc2[N+](=O)[O-]	110%
Cn1c2c(cc(S(=O)(=O)c3ccccc3)c1=O)CCc1c-2cnn1-c1ccccc1Cl	116%
Cc1ccccc1-n1nnc(C(=O)Nc2ccc(-c3ccccc3)cn2)c1C	69.3% [50 µM]
CCCCC1COc2cccc3c(SCC(=O)N(C)c4cccc5ccccc45)cc[n+]1c23 (stereo not given)	105%
Clc1ccc(Nc2ccnc(N3CCN(c4ccnc5cc(Cl)ccc45)CC3)n2)cc1	48.5%
O=C1Nc2ccc(Cl)cc2/C1=N/N=C(c1ccccc1)c1ccccc1	94.1%
CN([N-]C(=O)CC(=O)[N-]N(C)C(=S)c1ccccc1)C(=S)c1ccccc1.[Cu+2]	-67.4% (active)
CCOC(=O)c1c(Cl)c2c(n1Cc1cc(OC)cc(OC)c1)-c1oncc1CCC2	16.8%
C=CC(=O)N1CC2(CCC(n3nc(-c4ccc(Oc5ccccc5)cc4)c4c(N)ncnc43)CC2)C1	0.371% (active)
CN1CCN(C)c2cncc(Br)c2C1=O	102%
COc1ccc(S(=O)(=O)c2ccc(C(N)=O)cc2)cc1NC(=O)c1[nH]c(C)c2c1CCCCC2=O	68.4%
Nc1cccc2c(=S)c3ccccc3[nH]c12	92.6%
O=c1[nH]c(-c2ccccn2)nc2sc3c(c12)CCCCCC3	25%
COc1cccc(Nc2nc(NCCO)c3ccccc3n2)c1	64.5%
O=C1NC(=S)S/C1=C\c1cccc([N+](=O)[O-])c1	115%
